ChEMBL document CHEMBL1157539, “Thousands of chemical starting points for antimalarial lead identification” (Nature, 2010)
Over roughly 13,000 compounds, “IFI” has its median near 4; the highest 2% begin near 17. This is one part of a sample in which the highest values are shown more often than they occur.

Assay: GSK_TCMDC: Inhibition Frequency Index (IFI). The number of non-kinase HTS assays where a compound showed > 50 % inhibition, expressed as a percentage of the number of such assays in which the compound was tested
Assay type: functional

SMILES | IFI [%]
C[C@H](Cc1ccc(OCCCCOc2ccc(C[C@@H](C)NC[C@H](O)c3cccc(Cl)c3)cc2)cc1)NC[C@H](O)c1cccc(Cl)c1 | 11.6
C[C@H](Cc1ccc(OCCCCCOc2ccc(C[C@@H](C)NC[C@H](O)c3cccc(Cl)c3)cc2)cc1)NC[C@H](O)c1cccc(Cl)c1 | 20.9
Cc1cccc2nc(-c3cccc(-c4cccc(NC(=O)Cc5c[nH]cn5)c4)c3)[nH]c12 | 4.63
O=C(NCCCCN1CCC(c2ccc3c(c2OCCN2CCCC2=O)CCCC3)CC1)c1ccc(-c2ccc(C(F)(F)F)cc2)cc1 | 9.65
Cc1ccc2c(=NN=Cc3cccc(Cl)c3)cc(C)[nH]c2c1 | 10.1
COc1ccc(N(c2nc(-c3cc(Cl)ccc3Cl)cs2)C2CCNC2)cc1 (stereo unspecified) | 20
O=C(Cc1ccccc1)NC(c1ccco1)c1cc(Cl)c2cccnc2c1O (stereo unspecified) | 8
Oc1ccc(CCNc2nc(NCc3ccccc3-c3ccc(C(F)(F)F)cc3)nc(N3CCNCC3)n2)cc1 | 13.1
Cc1cc(NCCc2ccccc2)nc(NC(=N)Nc2ccc(Cl)cc2)n1 | 3.82
Oc1ccc(CCNc2nc(NCCCOc3ccccc3-c3cccnc3)nc(N3CCNCC3)n2)cc1 | 6.9
Cc1cc2nc(-c3ccc(/C=C/C(=O)NC4CCN(Cc5ccccc5)CC4)cc3)[nH]c2cc1C | 3.76
Cc1sc(NC(=O)c2ccc([N+](=O)[O-])cc2Cl)c(C(N)=O)c1C | 0.75
CN(C)CCN(Cc1ccc(-c2ccc(CNCCc3ccccc3)cc2)nc1)C(=O)CCC1CCCC1 | 8.33
C[C@H](Cc1ccc(OCCNC[C@H](O)c2cccc(Cl)c2)cc1)NC[C@H](O)c1ccc(Cl)c(Cl)c1 | 11.4
COc1ccccc1CCNc1nc(C)cc(N[C@@H](Cc2ccccc2)C(=O)NCCCOC(C)C)n1 | 0
Cc1cc(N[C@@H](Cc2ccccc2)C(=O)NCc2cccc(F)c2)nc(NCC2CCCCC2)n1 | 27.9
CC(=O)Nc1nc(C(=O)Nc2ccc(-c3cccc(-c4nc5cc(C(F)(F)F)ccc5[nH]4)c3)cc2)cs1 | 6.03
CNC(=O)C(C)N(c1ccc(Cl)cc1)c1nc(C(C)(C)C)cs1 (stereo unspecified) | 4.76
Cc1cc(F)ccc1N(c1nc(-c2cc(Cl)ccc2Cl)cs1)C1CCNC1 (stereo unspecified) | 21.4
Cc1ccc(Nc2nccc(NCC(O)c3cccc(C)c3)n2)cc1 (stereo unspecified) | 18.4
Cc1cc(N[C@@H](Cc2ccccc2)C(=O)NCc2cccc(F)c2)nc(NCCOc2ccccc2)n1 | 6.98
